Here are results for one sequence from paper PMC7862700, “An all-to-all approach to the identification of sequence-specific readers for epigenetic DNA modifications on cytosine”.

Holding throughout (test): DAPPL (digital affinity profiling via proximity ligation, sequencing); 10 mM Tris-HCl pH 7.5, 50 mM NaCl, 1 mM DTT, 4% glycerol, room temperature, 30 min; GST-TFs on glutathione beads, 16-mer random dsDNA library, 0.1% formaldehyde crosslink after washing; high values mean tight binding
The target of assay [1] is T1, FEV (Homo sapiens, UniProt Q99581 1-238).
T1 sequence: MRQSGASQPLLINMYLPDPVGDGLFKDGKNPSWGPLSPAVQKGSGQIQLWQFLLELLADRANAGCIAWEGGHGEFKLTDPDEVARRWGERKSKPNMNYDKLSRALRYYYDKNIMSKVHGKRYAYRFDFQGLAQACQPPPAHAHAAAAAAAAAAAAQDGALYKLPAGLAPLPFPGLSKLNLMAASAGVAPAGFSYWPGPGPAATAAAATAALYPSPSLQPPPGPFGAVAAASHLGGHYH
The following applies: protein: recombinant; tags: N-terminal GST; dsDNA, one strand shown. Put shortly:
(§1)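 Beads coated with glutathione captured GST-fused human transcription factors that had been expressed in yeast, and the factors were then given DNA barcodes and pooled with a tag-only sample. The pools were incubated with 200 nmole of a random double-stranded 16-mer DNA library in Tris/NaCl/DTT/glycerol buffer for 30 min at room temperature, washed, crosslinked with 0.1% formaldehyde and proximity-ligated with BsaI/T4 ligase at 37 °C for 1 h. PCR amplification and Illumina NextSeq500 sequencing came last. Binding signal is each hexamer's read frequency for a factor divided by its frequency for the tag-only sample.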

Assay [2] has as its target ETV5 (Homo sapiens, UniProt P41161 1-510). The following applies: protein: recombinant; tags: N-terminal GST; dsDNA, one strand shown. Summed up:
as §1

Assay [3] has as its target HSF1 (Homo sapiens, UniProt Q00613 1-529). The settings on record: protein: recombinant; tags: N-terminal GST; chain copies: 3; dsDNA, one strand shown. Summed up:
as §1

For assay [4], the target named is T2, SPIC (Homo sapiens, UniProt Q8N5J4 1-248).
T2 sequence: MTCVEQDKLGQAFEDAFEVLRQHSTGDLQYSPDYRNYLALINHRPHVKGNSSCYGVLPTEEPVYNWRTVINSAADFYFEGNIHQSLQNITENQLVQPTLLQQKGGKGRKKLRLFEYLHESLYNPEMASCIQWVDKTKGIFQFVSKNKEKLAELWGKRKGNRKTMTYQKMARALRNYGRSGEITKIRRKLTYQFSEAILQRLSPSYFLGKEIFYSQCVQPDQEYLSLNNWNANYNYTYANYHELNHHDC
The settings on record: protein: recombinant; tags: N-terminal GST; dsDNA, one strand shown. Summed up: as §1

The target of assay [5] is ELF4 (Homo sapiens, UniProt Q99607 1-663). The settings on record: protein: recombinant; tags: N-terminal GST; dsDNA, one strand shown. Summed up:
as §1

For assay [6], the target named is T3, ELK4 (Homo sapiens, UniProt P28324-2 1-405).
T3 sequence: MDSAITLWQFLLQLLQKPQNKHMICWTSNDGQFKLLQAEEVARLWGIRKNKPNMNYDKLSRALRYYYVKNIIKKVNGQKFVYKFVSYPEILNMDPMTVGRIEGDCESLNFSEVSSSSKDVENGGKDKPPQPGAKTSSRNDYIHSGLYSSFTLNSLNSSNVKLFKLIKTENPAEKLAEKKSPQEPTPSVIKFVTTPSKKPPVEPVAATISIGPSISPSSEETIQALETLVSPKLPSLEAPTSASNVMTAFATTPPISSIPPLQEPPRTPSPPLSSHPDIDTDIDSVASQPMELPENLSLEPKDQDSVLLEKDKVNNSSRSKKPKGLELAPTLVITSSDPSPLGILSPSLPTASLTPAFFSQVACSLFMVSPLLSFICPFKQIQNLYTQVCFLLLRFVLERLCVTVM
The settings on record: protein: recombinant; tags: N-terminal GST; dsDNA, one strand shown. Summed up:
as §1

Assay [7] deals with T4, ETV2 (Homo sapiens, UniProt O00321 1-342).
T4 sequence: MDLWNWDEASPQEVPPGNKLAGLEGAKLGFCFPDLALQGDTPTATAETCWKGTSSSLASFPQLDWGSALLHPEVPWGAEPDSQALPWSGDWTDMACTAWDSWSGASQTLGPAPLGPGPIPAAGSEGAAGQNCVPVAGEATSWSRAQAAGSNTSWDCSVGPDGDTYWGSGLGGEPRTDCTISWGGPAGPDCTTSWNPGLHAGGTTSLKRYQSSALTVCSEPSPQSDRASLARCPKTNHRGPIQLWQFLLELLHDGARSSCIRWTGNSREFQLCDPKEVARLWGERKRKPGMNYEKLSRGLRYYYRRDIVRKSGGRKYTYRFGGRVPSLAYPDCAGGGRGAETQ
The following applies: protein: recombinant; tags: N-terminal GST; dsDNA, one strand shown. Put shortly: as §1

Assay [8] addresses T5, ELF3 (Homo sapiens, UniProt P78545 1-371).
T5 sequence: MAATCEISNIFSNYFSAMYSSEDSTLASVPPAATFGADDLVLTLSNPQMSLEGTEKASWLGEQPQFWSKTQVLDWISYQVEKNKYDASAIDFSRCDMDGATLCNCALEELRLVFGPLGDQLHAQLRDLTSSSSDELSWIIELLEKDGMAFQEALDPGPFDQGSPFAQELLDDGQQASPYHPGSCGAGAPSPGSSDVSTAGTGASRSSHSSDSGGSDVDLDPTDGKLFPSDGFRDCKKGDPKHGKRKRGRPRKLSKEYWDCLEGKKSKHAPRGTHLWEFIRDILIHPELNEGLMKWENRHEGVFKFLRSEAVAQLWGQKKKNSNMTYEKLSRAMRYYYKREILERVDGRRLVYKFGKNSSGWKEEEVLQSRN
The settings on record: protein: recombinant; tags: N-terminal GST; dsDNA, one strand shown. Put shortly:
as §1

Assay [9] has as its target CRX (Homo sapiens, UniProt O43186 1-299). The settings on record: protein: recombinant; tags: N-terminal GST; dsDNA, one strand shown. Summed up: as §1
Assay [10] has as its target ETV1 (Homo sapiens, UniProt P50549 1-477). The settings on record: protein: recombinant; tags: N-terminal GST; dsDNA, one strand shown. Put shortly: as §1
In assay [11] the target is T6, ERF (Homo sapiens, UniProt P50548 1-548).
T6 sequence: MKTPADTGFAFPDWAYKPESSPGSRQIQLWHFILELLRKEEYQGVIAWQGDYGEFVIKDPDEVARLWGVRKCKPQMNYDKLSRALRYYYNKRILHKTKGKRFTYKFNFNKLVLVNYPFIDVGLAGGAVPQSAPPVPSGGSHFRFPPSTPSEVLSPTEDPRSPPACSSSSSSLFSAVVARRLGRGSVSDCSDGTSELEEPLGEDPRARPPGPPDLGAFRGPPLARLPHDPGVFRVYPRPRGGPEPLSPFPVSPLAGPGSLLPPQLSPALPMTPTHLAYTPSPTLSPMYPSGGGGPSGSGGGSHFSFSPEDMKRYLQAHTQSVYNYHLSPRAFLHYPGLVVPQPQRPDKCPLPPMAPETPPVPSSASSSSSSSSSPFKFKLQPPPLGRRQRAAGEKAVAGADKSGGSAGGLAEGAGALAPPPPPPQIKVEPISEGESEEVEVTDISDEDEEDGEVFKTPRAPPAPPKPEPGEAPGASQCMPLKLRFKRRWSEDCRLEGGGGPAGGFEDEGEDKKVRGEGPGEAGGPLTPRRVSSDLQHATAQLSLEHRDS
The settings on record: protein: recombinant; tags: N-terminal GST; dsDNA, one strand shown. Summed up: as §1

Assay [12] deals with T7, ETV3L (Homo sapiens, UniProt Q6ZN32 1-361).
T7 sequence: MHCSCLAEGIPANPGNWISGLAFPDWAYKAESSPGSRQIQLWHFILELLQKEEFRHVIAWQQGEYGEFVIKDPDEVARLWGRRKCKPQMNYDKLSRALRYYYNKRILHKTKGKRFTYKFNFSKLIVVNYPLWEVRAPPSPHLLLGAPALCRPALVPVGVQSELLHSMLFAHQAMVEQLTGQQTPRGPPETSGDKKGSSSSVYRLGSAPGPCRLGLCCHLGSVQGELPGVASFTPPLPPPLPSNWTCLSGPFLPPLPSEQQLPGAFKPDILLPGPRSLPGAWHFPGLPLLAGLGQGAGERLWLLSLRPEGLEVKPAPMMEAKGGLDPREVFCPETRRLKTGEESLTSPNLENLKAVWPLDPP
The following applies: protein: recombinant; tags: N-terminal GST; dsDNA, one strand shown. Put shortly: as §1

Assay [13] concerns the target T8, ETS2 (Homo sapiens, UniProt P15036 1-469).
T8 sequence: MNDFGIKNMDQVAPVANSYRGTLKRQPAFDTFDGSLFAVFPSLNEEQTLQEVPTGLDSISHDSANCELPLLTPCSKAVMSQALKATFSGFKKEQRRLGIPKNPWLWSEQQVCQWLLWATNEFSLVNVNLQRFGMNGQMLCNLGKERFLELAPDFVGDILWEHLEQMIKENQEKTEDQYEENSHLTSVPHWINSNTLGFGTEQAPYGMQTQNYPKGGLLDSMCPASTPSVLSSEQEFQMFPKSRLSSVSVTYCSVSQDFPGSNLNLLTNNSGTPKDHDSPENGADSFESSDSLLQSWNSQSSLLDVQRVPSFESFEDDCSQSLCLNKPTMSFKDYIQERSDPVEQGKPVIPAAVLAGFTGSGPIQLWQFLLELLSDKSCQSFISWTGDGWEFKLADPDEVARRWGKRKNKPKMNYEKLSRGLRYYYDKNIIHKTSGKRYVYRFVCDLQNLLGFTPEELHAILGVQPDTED
The following applies: protein: recombinant; tags: N-terminal GST; dsDNA, one strand shown. Summed up:
as §1

Assay [14] deals with T9, SPDEF (Homo sapiens, UniProt O95238 1-335).
T9 sequence: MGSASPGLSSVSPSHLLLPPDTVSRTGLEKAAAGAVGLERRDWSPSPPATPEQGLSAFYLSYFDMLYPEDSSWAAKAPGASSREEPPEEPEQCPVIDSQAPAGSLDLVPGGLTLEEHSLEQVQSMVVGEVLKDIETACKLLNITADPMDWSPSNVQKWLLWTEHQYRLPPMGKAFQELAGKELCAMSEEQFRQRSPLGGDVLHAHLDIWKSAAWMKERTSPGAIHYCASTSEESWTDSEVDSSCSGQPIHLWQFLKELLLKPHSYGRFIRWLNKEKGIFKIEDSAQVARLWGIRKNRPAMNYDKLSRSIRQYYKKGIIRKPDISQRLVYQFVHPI
The following applies: protein: recombinant; tags: N-terminal GST; dsDNA, one strand shown. Summed up:
as §1

Assay [15] has as its target T10, ETV7 (Homo sapiens, UniProt Q9Y603 1-341).
T10 sequence: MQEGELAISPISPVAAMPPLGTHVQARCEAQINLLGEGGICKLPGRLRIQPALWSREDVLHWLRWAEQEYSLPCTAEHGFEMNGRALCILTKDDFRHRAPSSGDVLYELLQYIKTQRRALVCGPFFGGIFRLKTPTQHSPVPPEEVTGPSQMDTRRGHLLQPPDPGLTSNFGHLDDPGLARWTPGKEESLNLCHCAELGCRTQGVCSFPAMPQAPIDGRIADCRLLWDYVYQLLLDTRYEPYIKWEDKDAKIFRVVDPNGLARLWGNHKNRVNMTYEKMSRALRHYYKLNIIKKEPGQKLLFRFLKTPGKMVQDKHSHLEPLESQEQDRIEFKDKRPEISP
The following applies: protein: recombinant; tags: N-terminal GST; dsDNA, one strand shown. Put shortly: as §1

Assay [16] addresses T11, ELF5 (Homo sapiens, UniProt Q9UKW6-2 1-255).
T11 sequence: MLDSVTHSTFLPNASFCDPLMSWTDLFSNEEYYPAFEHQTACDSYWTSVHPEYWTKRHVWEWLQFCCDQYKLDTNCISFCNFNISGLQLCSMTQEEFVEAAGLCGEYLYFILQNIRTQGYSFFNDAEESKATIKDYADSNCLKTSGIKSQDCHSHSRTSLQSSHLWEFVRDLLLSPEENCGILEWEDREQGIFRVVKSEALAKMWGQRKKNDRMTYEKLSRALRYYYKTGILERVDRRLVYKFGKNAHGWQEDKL
The following applies: protein: recombinant; tags: N-terminal GST; dsDNA, one strand shown. Summed up:
as §1

The target in assay [17] is T12, ETV3 (Homo sapiens, UniProt P41162-2 1-143).
T12 sequence: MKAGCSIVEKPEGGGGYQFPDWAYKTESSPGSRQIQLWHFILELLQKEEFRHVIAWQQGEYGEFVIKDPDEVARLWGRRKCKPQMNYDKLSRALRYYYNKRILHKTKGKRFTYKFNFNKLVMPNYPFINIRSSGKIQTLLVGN
The following applies: protein: recombinant; tags: N-terminal GST; dsDNA, one strand shown. Put shortly: as §1

Assay [18] concerns the target ETV6 (Homo sapiens, UniProt P41212 1-452). The settings on record: protein: recombinant; tags: N-terminal GST; dsDNA, one strand shown. Summed up:
as §1

ELF4, sequence (Q99607 whole entry): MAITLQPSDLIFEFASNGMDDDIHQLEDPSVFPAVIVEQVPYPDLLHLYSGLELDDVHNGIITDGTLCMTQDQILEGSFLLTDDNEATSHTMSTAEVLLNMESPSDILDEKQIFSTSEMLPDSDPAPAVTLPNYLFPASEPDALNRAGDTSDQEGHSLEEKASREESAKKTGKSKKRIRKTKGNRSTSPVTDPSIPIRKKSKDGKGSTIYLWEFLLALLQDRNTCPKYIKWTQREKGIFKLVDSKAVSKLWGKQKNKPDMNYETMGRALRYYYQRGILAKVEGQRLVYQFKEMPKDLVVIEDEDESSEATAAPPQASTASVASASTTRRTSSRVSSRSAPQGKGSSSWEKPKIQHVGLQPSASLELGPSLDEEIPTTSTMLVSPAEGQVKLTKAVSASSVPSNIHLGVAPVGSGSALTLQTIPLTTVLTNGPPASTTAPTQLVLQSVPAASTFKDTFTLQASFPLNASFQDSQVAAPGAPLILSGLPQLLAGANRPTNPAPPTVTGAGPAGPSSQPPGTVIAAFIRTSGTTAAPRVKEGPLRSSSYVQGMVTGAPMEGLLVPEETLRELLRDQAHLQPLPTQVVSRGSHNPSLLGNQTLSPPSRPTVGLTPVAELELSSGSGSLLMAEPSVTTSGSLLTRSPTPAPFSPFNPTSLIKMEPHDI
CRX, sequence (O43186 whole entry): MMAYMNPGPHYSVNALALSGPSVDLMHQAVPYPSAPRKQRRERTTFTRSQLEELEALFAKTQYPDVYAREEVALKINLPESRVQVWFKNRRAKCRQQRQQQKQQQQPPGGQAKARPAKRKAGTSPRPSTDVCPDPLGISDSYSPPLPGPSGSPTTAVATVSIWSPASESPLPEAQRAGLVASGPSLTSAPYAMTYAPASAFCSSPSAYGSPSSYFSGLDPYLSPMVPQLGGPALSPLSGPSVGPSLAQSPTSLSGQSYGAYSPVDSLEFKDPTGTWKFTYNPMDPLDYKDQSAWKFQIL
ETV6, sequence (P41212 whole entry): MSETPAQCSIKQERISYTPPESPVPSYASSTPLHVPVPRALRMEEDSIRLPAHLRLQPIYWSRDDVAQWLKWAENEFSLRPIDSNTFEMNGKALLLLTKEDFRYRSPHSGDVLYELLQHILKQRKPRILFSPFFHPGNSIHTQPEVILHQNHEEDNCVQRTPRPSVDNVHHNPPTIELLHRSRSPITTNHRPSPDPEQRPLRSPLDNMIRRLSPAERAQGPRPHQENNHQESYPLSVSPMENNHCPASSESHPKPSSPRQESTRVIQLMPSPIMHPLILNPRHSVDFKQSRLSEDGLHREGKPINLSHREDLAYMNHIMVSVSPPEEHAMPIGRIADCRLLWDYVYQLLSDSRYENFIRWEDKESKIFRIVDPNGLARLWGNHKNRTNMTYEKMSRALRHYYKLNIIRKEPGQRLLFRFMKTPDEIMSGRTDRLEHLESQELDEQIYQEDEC
ETV1, sequence (P50549 whole entry): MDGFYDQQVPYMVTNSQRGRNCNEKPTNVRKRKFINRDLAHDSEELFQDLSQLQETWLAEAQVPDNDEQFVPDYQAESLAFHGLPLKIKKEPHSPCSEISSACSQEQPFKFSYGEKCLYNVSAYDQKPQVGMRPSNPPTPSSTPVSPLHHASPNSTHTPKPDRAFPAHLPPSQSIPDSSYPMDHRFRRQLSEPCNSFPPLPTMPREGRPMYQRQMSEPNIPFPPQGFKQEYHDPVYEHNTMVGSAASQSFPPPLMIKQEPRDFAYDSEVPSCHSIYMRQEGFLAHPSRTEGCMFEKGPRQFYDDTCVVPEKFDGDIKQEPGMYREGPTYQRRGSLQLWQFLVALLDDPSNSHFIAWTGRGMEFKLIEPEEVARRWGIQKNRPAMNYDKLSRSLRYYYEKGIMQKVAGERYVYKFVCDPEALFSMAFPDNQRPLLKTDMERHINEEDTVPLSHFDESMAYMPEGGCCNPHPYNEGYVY
ETV5, sequence (P41161 whole entry): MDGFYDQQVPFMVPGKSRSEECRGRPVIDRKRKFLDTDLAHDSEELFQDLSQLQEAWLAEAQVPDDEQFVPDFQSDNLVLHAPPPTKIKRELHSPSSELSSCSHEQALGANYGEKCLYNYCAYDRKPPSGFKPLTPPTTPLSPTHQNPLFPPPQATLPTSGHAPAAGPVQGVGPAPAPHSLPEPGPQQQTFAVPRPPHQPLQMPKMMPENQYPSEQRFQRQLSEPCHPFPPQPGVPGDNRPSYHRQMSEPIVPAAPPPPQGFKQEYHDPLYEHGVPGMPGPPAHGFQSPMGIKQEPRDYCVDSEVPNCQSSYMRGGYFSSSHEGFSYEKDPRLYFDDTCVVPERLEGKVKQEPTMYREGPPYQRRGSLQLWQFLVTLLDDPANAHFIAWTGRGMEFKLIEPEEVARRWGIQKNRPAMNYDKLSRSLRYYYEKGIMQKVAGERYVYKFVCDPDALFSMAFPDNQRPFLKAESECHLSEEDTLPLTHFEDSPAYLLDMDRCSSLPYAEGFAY
HSF1, sequence (Q00613 whole entry): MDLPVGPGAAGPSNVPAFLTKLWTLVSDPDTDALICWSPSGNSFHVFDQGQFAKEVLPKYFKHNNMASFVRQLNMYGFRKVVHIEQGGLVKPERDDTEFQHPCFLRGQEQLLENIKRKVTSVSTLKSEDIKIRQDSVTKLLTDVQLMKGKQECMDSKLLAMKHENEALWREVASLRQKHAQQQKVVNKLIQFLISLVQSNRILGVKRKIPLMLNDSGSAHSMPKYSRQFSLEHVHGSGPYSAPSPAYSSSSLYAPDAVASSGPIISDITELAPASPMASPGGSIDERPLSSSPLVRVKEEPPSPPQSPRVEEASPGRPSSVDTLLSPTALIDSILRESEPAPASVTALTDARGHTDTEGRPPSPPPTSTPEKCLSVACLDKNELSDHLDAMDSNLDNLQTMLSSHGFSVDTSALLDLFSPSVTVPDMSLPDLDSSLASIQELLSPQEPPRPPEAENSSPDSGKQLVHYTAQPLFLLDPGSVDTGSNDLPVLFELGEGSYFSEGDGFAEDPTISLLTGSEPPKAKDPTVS

For TCAACC, the binding signal was 1.19 fold enrichment (6-mer frequency, TF over GST control) in assay [1]; 1.22 fold enrichment (6-mer frequency, TF over GST control) in assay [2]; 1.03 fold enrichment (6-mer frequency, TF over GST control) in assay [3]; 1.07 fold enrichment (6-mer frequency, TF over GST control) in assay [4]; 1.19 fold enrichment (6-mer frequency, TF over GST control) in [5]; 1.16 fold enrichment (6-mer frequency, TF over GST control) in assay [6]. Besides, the binding signal is 1.3 fold enrichment (6-mer frequency, TF over GST control) in assay [7]; 1.16 fold enrichment (6-mer frequency, TF over GST control) in [8]; 1.09 fold enrichment (6-mer frequency, TF over GST control) in assay [9]; 1.23 fold enrichment (6-mer frequency, TF over GST control) in [10]; 1.3 fold enrichment (6-mer frequency, TF over GST control) in [11]; 1.24 fold enrichment (6-mer frequency, TF over GST control) in assay [12]. In addition, the binding signal was 1.22 fold enrichment (6-mer frequency, TF over GST control) in assay [13]; 1.2 fold enrichment (6-mer frequency, TF over GST control) in [14]; 1.07 fold enrichment (6-mer frequency, TF over GST control) in assay [15]; 1.07 fold enrichment (6-mer frequency, TF over GST control) in assay [16]; 1.16 fold enrichment (6-mer frequency, TF over GST control) in assay [17]; 1.22 fold enrichment (6-mer frequency, TF over GST control) in [18].
